Source: PubChem BioAssay
Several values for one entry are separate records, joined by “and”; a condition that tells them apart may be missing. Identical values can stand only once. Activity calls are given as the source filed them.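 Rule for the calls, unless noted: active = normalized viability below 100% at a tested concentration; inactive = the rest.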

Columns and labels:
[1] = viability loss with induced miR-34 in A549 – imaging, A549 dox-inducible miR-34, nuclei and caspase counts, primary screen (AID 1347080;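 active = compounds whose cell count with miR-34 switched on is under 0.7 times the count with it off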); conditions: A549 miR-34 inducible, Hoechst nuclei count, 48 h
[2] = MELAS cybrid and Rieske KO viability enhancers – cell-based, MELAS cybrids, Rieske KO mouse fibroblasts, CellTiter-Glo, primary screen (AID 1508586;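 active = mean z-score across replicates of 1.96 or higher in either the MELAS or the Rieske mutant cell line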;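 note: z relative to plate mean and SD of compound and empty wells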); conditions: low glucose
[3] = drug combination growth inhibition, ovarian cancer – cell-based, oncology-focused library, rucaparib conditional, profiling panel (AID 1508598); conditions: patient-derived ovarian cancer cells, CellTiter-Glo viability, 144 h, stronger effect = lower value
[4] = P. berghei load reduction in hepatocytes – cell-based, HepG2, luciferase luminescence, HepG2 viability, primary screen (AID 624349; in the data active = parasite load remaining mostly below about 12%, no sharp cut-off; inactive = mostly above about 10%;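 note: 100% = mean of DMSO negative control wells on the same plate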); conditions: P. berghei liver stage in HepG2, luciferase luminescence, concentration not given here; parasite load remaining: stronger effect = lower value; viability: measured here: HepG2 viability without parasites
[5] = galactose survival enhancers in mitochondrial complex I cybrids – cell-based, galactose medium, ATP luminescence, primary screen (AID 1645843;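 active = z-score of at least 1.8 in each of two replicates, scored against plate mean and spread of sample wells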;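 note: positive z means more ATP and so rescue of galactose-driven cybrid death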); conditions: complex I mutant cybrid cells, 72 h, stronger effect = higher value
[6] = molecular target: NAD(+) hydrolase SARM1 (Homo sapiens) (UniProt Q6SZW1); assay: blocking NAD cleavage by SARM1 SAM-TIR – cell lysate, NAD-Glo luminescence (AID 1508614;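 active = compound whose remaining NAD level is above about 45 nM, limit read from the data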;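 note: higher remaining NAD means stronger inhibition of SARM1 NADase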); conditions: SAM-TIR HEK293T lysate NADase, at 1 µM, stronger effect = higher value
NAD(+) hydrolase SARM1 (Homo sapiens), sequence (Q6SZW1 whole entry, looked up): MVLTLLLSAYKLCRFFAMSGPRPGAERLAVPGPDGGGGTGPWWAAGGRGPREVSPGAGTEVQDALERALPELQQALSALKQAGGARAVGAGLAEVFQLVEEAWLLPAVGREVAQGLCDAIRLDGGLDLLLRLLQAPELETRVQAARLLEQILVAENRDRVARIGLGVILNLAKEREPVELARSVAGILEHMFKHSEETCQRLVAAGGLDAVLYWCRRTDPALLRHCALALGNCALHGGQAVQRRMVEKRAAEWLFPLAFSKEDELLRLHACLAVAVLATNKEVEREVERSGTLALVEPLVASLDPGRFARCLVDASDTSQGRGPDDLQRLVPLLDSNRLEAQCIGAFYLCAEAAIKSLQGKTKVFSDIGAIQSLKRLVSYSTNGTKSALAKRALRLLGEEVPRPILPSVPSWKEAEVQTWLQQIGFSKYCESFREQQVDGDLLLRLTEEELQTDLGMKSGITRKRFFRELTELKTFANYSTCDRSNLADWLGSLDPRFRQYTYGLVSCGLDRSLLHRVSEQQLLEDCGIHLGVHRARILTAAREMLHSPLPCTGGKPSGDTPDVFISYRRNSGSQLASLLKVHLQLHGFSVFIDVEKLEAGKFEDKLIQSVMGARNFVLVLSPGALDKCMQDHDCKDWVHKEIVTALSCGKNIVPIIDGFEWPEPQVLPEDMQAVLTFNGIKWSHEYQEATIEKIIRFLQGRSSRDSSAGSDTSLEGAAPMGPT

[7] = stronger effect = lower value, cell number ratio, induced over uninduced
[8] = measured here: relative caspase fold change +Dox/-Dox
[9] = measured here: total cells with miR-34 induction, stronger effect = lower value
[10] = measured here: total cells without miR-34 induction
[11] = MELAS cybrid survival, CellTiter-Glo 48 h, stronger effect = higher value
[12] = Rieske KO mouse fibroblast survival, CellTiter-Glo 72 h

CCc1c2c(nc3ccc(OC(=O)N4CCC(N5CCCCC5)CC4)cc13)-c1cc3c(c(=O)n1C2)COC(=O)[C@@]3(O)CC
2060: cell count [1, 9]
active: viability ([3]; at 0.313 µM, OCI-C5x cells, with rucaparib 10 µM, 100% = cells with rucaparib alone) 83.7% | viability ([3]; at 0.313 µM, OCI-C5x cells, without rucaparib) 99.6% | viability ([3]; at 0.313 µM, OCI-P5x cells, with rucaparib 20 µM, 100% = cells with rucaparib alone) 88.2% | viability ([3]; at 0.313 µM, OCI-P5x cells, without rucaparib) 88.7% | viability ([3]; at 1.25 µM, OCI-C5x cells, with rucaparib 10 µM, 100% = cells with rucaparib alone) 64.4% | viability ([3]; at 1.25 µM, OCI-C5x cells, without rucaparib) 62.8% | viability ([3]; at 1.25 µM, OCI-P5x cells, with rucaparib 20 µM, 100% = cells with rucaparib alone) 48.7% | viability ([3]; at 1.25 µM, OCI-P5x cells, without rucaparib) 37.8% | viability ([3]; at 5 µM, OCI-C5x cells, with rucaparib 10 µM, 100% = cells with rucaparib alone) 35.7% | viability ([3]; at 5 µM, OCI-C5x cells, without rucaparib) 29.9% | viability ([3]; at 5 µM, OCI-P5x cells, with rucaparib 20 µM, 100% = cells with rucaparib alone) 23.9% | viability ([3]; at 5 µM, OCI-P5x cells, without rucaparib) 13.4%
inactive: fold change [1, 7] 1.02 | z-score [2, 11] 0.2 | viability ([3]; at 0.000305 µM, OCI-C5x cells, with rucaparib 10 µM, 100% = cells with rucaparib alone) 115% | viability ([3]; at 0.000305 µM, OCI-C5x cells, without rucaparib) 112% | viability ([3]; at 0.000305 µM, OCI-P5x cells, with rucaparib 20 µM, 100% = cells with rucaparib alone) 119% | viability ([3]; at 0.000305 µM, OCI-P5x cells, without rucaparib) 112% | viability ([3]; at 0.00122 µM, OCI-C5x cells, with rucaparib 10 µM, 100% = cells with rucaparib alone) 114% | viability ([3]; at 0.00122 µM, OCI-C5x cells, without rucaparib) 118% | viability ([3]; at 0.00122 µM, OCI-P5x cells, with rucaparib 20 µM, 100% = cells with rucaparib alone) 112% | viability ([3]; at 0.00122 µM, OCI-P5x cells, without rucaparib) 114% | viability ([3]; at 0.00488 µM, OCI-C5x cells, with rucaparib 10 µM, 100% = cells with rucaparib alone) 119% | viability ([3]; at 0.00488 µM, OCI-C5x cells, without rucaparib) 118% | viability ([3]; at 0.00488 µM, OCI-P5x cells, with rucaparib 20 µM, 100% = cells with rucaparib alone) 106% | viability ([3]; at 0.00488 µM, OCI-P5x cells, without rucaparib) 107% | viability ([3]; at 0.0195 µM, OCI-C5x cells, with rucaparib 10 µM, 100% = cells with rucaparib alone) 117% | viability ([3]; at 0.0195 µM, OCI-C5x cells, without rucaparib) 110% | viability ([3]; at 0.0195 µM, OCI-P5x cells, with rucaparib 20 µM, 100% = cells with rucaparib alone) 108% | viability ([3]; at 0.0195 µM, OCI-P5x cells, without rucaparib) 103% | viability ([3]; at 0.0781 µM, OCI-C5x cells, with rucaparib 10 µM, 100% = cells with rucaparib alone) 112% | viability ([3]; at 0.0781 µM, OCI-C5x cells, without rucaparib) 106% | viability ([3]; at 0.0781 µM, OCI-P5x cells, with rucaparib 20 µM, 100% = cells with rucaparib alone) 104% | viability ([3]; at 0.0781 µM, OCI-P5x cells, without rucaparib) 106%
2030: cell count [1, 10]
1.54: fold change [1, 8]
-0.798: z-score [2, 12]

C[C@@H]1CCC[C@H](C)N1NC(=O)c1ccc(Cl)c(S(N)(=O)=O)c1
1.72 and 1.06: fold change [1, 8]
10400 and 11000: cell count [1, 10]
112% and 106%: viability [4]
9180 and 9670: cell count [1, 9]
inactive: parasite load remaining [4] 123% and 80.9% | fold change [1, 7] 0.884 and 0.878 | z-score [2, 11] 0.52 and -0.675 | z-score [5] 0.85
-0.0626 and -0.387: z-score [2, 12]

N#Cc1ccc2[nH]cc(CCCCN3CCN(c4ccc5oc(C(N)=O)cc5c4)CC3)c2c1
6440: cell count [1, 9]
6650: cell count [1, 10]
-0.181: z-score [2, 12]
inactive: fold change [1, 7] 0.968 | z-score [2, 11] -0.594 | remaining NAD [6] 10 nM
0.515: fold change [1, 8]
